The record followed here is PubChem BioAssay AID1778 (Sanford-Burnham Center for Chemical Genomics, 2009).

In all, about 290,000 compounds went through this assay and about 260 (0.09%) were called active. The list comes from a sample in which actives are over-represented; it also holds similar structures and randomly drawn compounds. Measured potencies and affinities stand elsewhere. Values without a mark were called inactive. Cut-off read from the data, not from the text of the source: active = inhibition above about 50%; inactive = the rest.

The inhibition is the relative decrease from the control value, in per cent.

The target in the experiment is Kappa-type opioid receptor (Homo sapiens) (UniProt P41145). Nature of the experiment: KOR antagonists, beta-arrestin recruitment, cell-based, luminescence, uHTS (AID 1778). As to conditions: antagonist mode, hits give high values; at 10 µM unless noted. In general terms: Activated receptors often draw arrestin, which recruitment assays turn into a signal.
Sequence of Kappa-type opioid receptor (Homo sapiens) (P41145 whole entry, looked up): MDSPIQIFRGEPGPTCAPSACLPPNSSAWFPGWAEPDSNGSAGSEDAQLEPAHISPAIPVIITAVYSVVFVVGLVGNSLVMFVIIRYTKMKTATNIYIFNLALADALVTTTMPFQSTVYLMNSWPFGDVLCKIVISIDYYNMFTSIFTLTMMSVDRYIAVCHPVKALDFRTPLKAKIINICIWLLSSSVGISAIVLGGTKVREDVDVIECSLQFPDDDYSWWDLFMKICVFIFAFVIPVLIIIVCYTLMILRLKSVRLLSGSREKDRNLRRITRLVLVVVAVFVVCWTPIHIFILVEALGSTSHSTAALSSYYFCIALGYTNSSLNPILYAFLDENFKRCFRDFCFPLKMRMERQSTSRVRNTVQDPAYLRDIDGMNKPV
`Cc1nn(C)cc1S(=O)(=O)Nc1ccc(F)c(F)c1`: the inhibition is 9%.

Consider `C/C(=N\Nc1ccc(Cl)cc1)c1ccccn1`, for which the inhibition was 1.2%.

For the compound `Cc1[nH]c2ccccc2c1/C=N/n1cnnc1`, the inhibition is -34.7%.

On to `Cn1c(=O)c(C(=O)NCc2ccccc2Cl)c(O)c2ccccc21`, for which the inhibition was -41.3% [at 20 µM].

Regarding `O=C(c1ccc(CNS(=O)(=O)c2ccc(Br)cc2)cc1)N1CCCCCC1`, the inhibition is -30.5%.

On to `CCCSc1cc(NCCOC(C)=O)c([N+](=O)[O-])c2nonc12`, for which the inhibition was -12.8%.

For the compound `O=C(Nc1nccs1)c1cc(Cl)ccc1[N+](=O)[O-]`, the inhibition was 8.6%.

For `CN1C(=CC=C2C=C(I)C(=O)C(I)=C2)C(C)(C)c2ccccc21`, the inhibition was 68.2% (active).

Regarding `O=C(CCN1C(=O)[C@@H]2Cc3ccccc3CN2C1=O)N[C@H](Cc1ccccc1)C(=O)O`, the inhibition was -10% [at 20 µM].

In the case of `COc1ccc(CSc2cccc3cccnc23)cc1[N+](=O)[O-]`, the inhibition was -30.5%.

As for `COc1ccc(NC(=O)CSc2nc3sc(C)cc3c(=O)n2C)c(OC)c1`, the inhibition is -25.7%.

Turning to `Cc1cccc(NC(=S)NC(NC(=O)OCc2ccccc2)C(Cl)(Cl)Cl)c1` (stereo unspecified), the inhibition was -6.6%.

As for `Cn1ccnc1Sc1ccccc1[N+](=O)[O-]`, the inhibition is 6.9%.

For the compound `CCOc1cc(CNC2CCCC2)cc(Cl)c1OCc1ccc(F)cc1`, the inhibition was -17.1%.

`COc1ccc(C(=O)/C=C/C(=O)N(Cc2ccccc2OC)C(C(=O)NC2CCCCC2)c2ccncc2)c(O)c1` (stereo unspecified): the inhibition was 12.2%.

As for `O=C(Nc1ccc(Oc2ccccc2)cc1)c1cnc2n(c1=O)CCS2`, the inhibition was 0.1%.

Regarding `S=C(Nc1ccc(Oc2ccccc2)cc1)Nc1cccnc1`, the inhibition was -26.6% [at 20 µM].

For the compound `CCc1ccc(N(CC(=O)NC)S(C)(=O)=O)cc1`, the inhibition was 9.3%.

Regarding `COc1cc2c(c(OC)c1OC)-c1c(cc3c(c1OC)OCO3)[C@@H](OC(C)=O)[C@H](C)[C@H](C)C2`, the inhibition was 20.4%.

For `Fc1ccccc1-c1nc(-c2cnccc2C(F)(F)F)no1`, the inhibition is 11.7%.

In the case of `CC1=C/C(=N\NC(=S)NCCc2ccccc2)CC(C)(C)C1`, the inhibition is -16.1%.

With `COc1ccc(CC(=O)Nc2ccc(C(C)=O)cc2)cc1`, the inhibition was -81.9% [at 20 µM].

`O=C(NC1CC2CCCC(C1)N2Cc1ccccc1)c1cccc(F)c1` (stereo unspecified): the inhibition is 34.5%.

`COc1ccc(/C=C2\SC(=N)N(c3ccc(F)cc3)C2=O)cc1OC`: the inhibition is -9.7%.

With `CCOc1ccc2noc3c2c1C(=O)c1ccccc1-3`, the inhibition is 7.4%.

`Oc1[nH]c(N=C2N=c3ccccc3=N2)c2ccccc12`: the inhibition was 59.4% (active).

In the case of `Cc1cccc(N(C(=O)c2snc(C(N)=O)c2N)C(C(=O)NC2CCCC2)c2ccncc2)c1` (stereo unspecified), the inhibition is 12.2%.

In the case of `Cc1ccnc(NC(=O)CCC(=O)N(CC(=O)NC2CCCCC2)CC2CCCO2)c1` (stereo unspecified), the inhibition was 11%.

In the case of `COCc1nnc(NC(=O)c2ccc(NC(C)=O)cc2)s1`, the inhibition was 21%.

With `O=C(COc1ccccc1)Nc1nnc(S(=O)(=O)N2CCCC2)s1`, the inhibition was -9.4%.

`O=C1OC(c2cccs2)=N/C1=C\c1ccc(-c2cccc(Cl)c2)o1`: the inhibition was -15.5%.

In the case of `N=C1SC(c2ccccc2)C(=O)N1c1ncc(Cc2ccccc2Cl)s1` (stereo unspecified), the inhibition is 26.7%.

Turning to `N#CC(=C1N=c2ccccc2=N1)c1c(O)[nH]c2ccccc12`, the inhibition is -33.6%.

As to `S=C(NCCCc1ccccc1)NCc1ccccc1`, the inhibition was 7.2%.

For `Cc1c(NC(=S)Nc2ccccc2C(F)(F)F)cccc1[N+](=O)[O-]`, the inhibition is 5.9%.

`Cn1c(=O)[nH]c(=O)c2c1nc(NCCN)n2CCOc1ccccc1`: the inhibition was -30.9% [at 20 µM].

In the case of `CN(C)CC(CCC(CN(C)C)C(=O)c1ccccc1)C(=O)c1ccccc1` (stereo unspecified), the inhibition is 83.9% (active).

For `C/C(=N\NC(=O)C1COc2ccccc2O1)c1ccc(C)o1` (stereo unspecified), the inhibition was 13.3%.

In the case of `Cc1ccc(Cc2cnc(NC(=O)c3cccs3)s2)cc1`, the inhibition was -17.2%.

As to `COc1cccc(N=Nc2ccc(O)c3ncccc23)c1`, the inhibition was 62.9% (active).

With `CC(CCc1ccccc1)NC(=O)COC(=O)c1ccc(S(C)(=O)=O)c([N+](=O)[O-])c1` (stereo unspecified), the inhibition is 18.3%.

Take `Oc1c(C=Nc2cccnc2)sc2ccccc12`: the inhibition is -24.2%.

Turning to `CC1CCCCN1C(=O)COc1ccccc1F` (stereo unspecified), the inhibition is -32.6% [at 20 µM].

Regarding `CCN=c1scc(-c2ccc3c(c2)NC(=O)CO3)n1N=C1CCCC1`, the inhibition was 15.3%.

Take `COc1ccc(N(CC(=O)Nc2ccc(S(=O)(=O)N3CCOCC3)cc2)S(=O)(=O)c2ccc(F)cc2)cc1`: the inhibition is 28.3%.

In the case of `CC(=O)Nc1cccc(NC(=O)COc2nncc3ccccc23)c1`, the inhibition was 13.2%.

As to `O=C(COc1ccccc1)N1CCN=C1SCc1ccc(F)cc1`, the inhibition is 2.9%.

For the compound `CCCNC(=O)COc1cccc(C(=O)NCc2ccccc2)c1`, the inhibition is 16.7%.

As to `COc1cc(OC)cc(C(=O)NCC(=O)OCc2cc(=O)oc3cc(OC)ccc23)c1`, the inhibition was 9.7%.

Take `Cn1cccc1CNC(=S)Nc1ccccc1Cl`: the inhibition was 28.1%.

For `O=C(O)c1ccc(N/N=C/c2cccc3nccnc23)cc1`, the inhibition was 14.2%.

With `COc1ccc(N2CCN(CCCNC(=O)Cn3c(=O)c4cccn4c4ccccc43)CC2)cc1`, the inhibition is 47.8%.

Take `CC(C)CCn1nnnc1CN1CCN(c2ccc(F)cc2)CC1`: the inhibition was -16.4% [at 20 µM].

For `CN(C)c1nc(=NCc2ccco2)ss1`, the inhibition is 83.2% (active).

With `CC1=NN(c2ccccc2)C(=O)/C1=C/C=C/c1ccccc1`, the inhibition is -38.6%.

With `O=C(Cn1ncc2ccccc21)N1CCc2ccccc21`, the inhibition was 1.2%.

With `CC(=O)OCCCNc1cc(Sc2nc3ccccc3s2)c2nonc2c1[N+](=O)[O-]`, the inhibition was -22.9%.

Regarding `COC(=O)c1ccc(OC(=O)c2cccnc2SC)cc1`, the inhibition was -3.6%.

As for `N=C1S/C(=C\c2ccco2)C(=O)N1c1nccs1`, the inhibition was 71% (active).

On to `CCOC(=O)C(C(=O)OCC)c1cc(Br)c2noc3c2c1C(=O)c1ccccc1-3`, for which the inhibition was 68.5% (active).

As for `CSCCNC(=O)c1ccc(OC2CCN(S(=O)(=O)N(C)C)CC2)cc1`, the inhibition was 11.7% [at 20 µM].

For the compound `CS(=O)(=O)c1ccc2nc(NC(=O)c3ccc(Cl)cc3)sc2c1`, the inhibition was -55% [at 20 µM].

Take `Cc1nc2cncc(Br)c2n1C`: the inhibition was -11.9%.

In the case of `Cc1nc(Cl)c(C(=O)NCc2ccccc2)c(C)c1[N+](=O)[O-]`, the inhibition is 13.7%.

Turning to `O=C(/C=C/c1ccc([N+](=O)[O-])cc1)Oc1ccc(/C=N/NC(=O)c2ccncc2)cc1`, the inhibition is -27.5%.

Take `CCOc1ccc(-c2nc(C#N)c(NCC3CCCO3)o2)cc1` (stereo unspecified): the inhibition is 10.1%.

`Cc1onc(-c2ccccc2)c1C(=O)N=C(N)c1ccc(C(F)(F)F)cc1`: the inhibition was 19.1%.

Take `O=C(NCc1ccco1)c1cccc(C(F)(F)F)c1`: the inhibition was -35.4% [at 20 µM].

Consider `Cc1ccc(-c2nnn(CC(=O)N(c3ccccc3)C(C(=O)NC3CCCC3)c3ccncc3)n2)o1` (stereo unspecified), for which the inhibition is 5.7%.

As for `CN(c1ccccc1)S(=O)(=O)c1ccc(NC(=O)c2nc(S(C)(=O)=O)ncc2Cl)cc1`, the inhibition is 35.2%.

Take `Cc1ccc(-n2[nH]c(C)c(/C=N/c3cccc(C)n3)c2=O)cc1`: the inhibition was 21.8%.

`Cc1ccc(C)c(S(=O)(=O)N2CCC3(CC2)OCCO3)c1`: the inhibition was 11.1%.

In the case of `Nc1nc(NC(=O)c2cccs2)nn1-c1ccccc1`, the inhibition is -23%.

Regarding `O=C(Oc1ccc(Cl)c2cccnc12)c1ccco1`, the inhibition was 6.4%.

`O=C(/C=C/c1cccc([N+](=O)[O-])c1)c1cccs1`: the inhibition is 14.1%.

Regarding `CCOc1ccc(C(=O)C(CCC(CN(C)C)C(=O)c2ccc(OCC)cc2)CN(C)C)cc1` (stereo unspecified), the inhibition was 15.2%.

For `COc1ccc(-c2nn(CCC(=O)O)cc2/C=C/C(=O)O)cc1[N+](=O)[O-]`, the inhibition was 2.1%.

Consider `O=[N+]([O-])c1c(Nc2ccc(O)cc2)cc(Cl)c2nonc12`, for which the inhibition was 104% (active).

In the case of `Oc1ccc(N=Nc2ccc3c(c2)OCCO3)c(O)c1`, the inhibition is 34.9%.

Take `Cc1cc(C)cc(NC(=O)c2ccc3c(c2)CCN3S(C)(=O)=O)c1`: the inhibition was -4.2%.

Regarding `COc1ccccc1NC(=O)c1ccc(CSc2ncccn2)cc1`, the inhibition was 7.4%.

With `COc1cc(C=O)ccc1OCCSc1ccc(Cl)cc1`, the inhibition is 16.4%.

For `Cc1csc(NC(=O)Nc2cccc(Cl)c2)n1`, the inhibition is -9.6%.

Turning to `COCc1nnc(NC(=O)CCCOc2ccccc2OC)s1`, the inhibition was -4.2%.

As for `CN(C)C(=O)c1c2c(nc3ccccc13)-c1ccccc1CC2`, the inhibition was 7.9%.

Take `CCCCN(Cc1cc2cc(OC)ccc2[nH]c1=O)S(=O)(=O)c1ccc(C)cc1`: the inhibition was -44.3% [at 20 µM].

Turning to `O=C(CC1C(=O)NCCN1Cc1cccc(Oc2ccccc2)c1)NCCCn1cccn1` (stereo unspecified), the inhibition was -2.5%.

`Cc1cc(OCC(=O)Nc2ccc(S(=O)(=O)N3CCN(C)CC3)cc2)ccc1Cl`: the inhibition was -13.3%.

Turning to `O=C(CSC1=NC(=O)C(c2ccccc2)C(=O)N1)Nc1cccc(Cl)c1` (stereo unspecified), the inhibition is -48.8%.

For the compound `Nc1cc(S(=O)(=O)Nc2cc(Cl)ccc2Cl)ccc1N1CCOCC1`, the inhibition is 6.9%.

Consider `O=[N+]([O-])c1ccc(Nc2ccccc2)c2nonc12`, for which the inhibition is 7.5%.
